# According to PubChem BioAssay (NCATS):
# Results filed as inconclusive are left out. A number with no mark means an inactive call. The source made the active and inactive calls. Calls come from the whole dose curve; as a rule, active = well fitted curve in either direction with a large enough effect (not every such curve was filed as active); inconclusive = small, poorly fitted or top-dose-only effect, or another doubt; inactive = flat fitted curve, though single readings scatter.
# Test: NFAT Signaling Pathway (AID 444);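 note: carbachol stimulus at about its EC50 of 1 µM final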
# Settings: Jurkat NFAT-bla M1, carbachol, beta-lactamase ratio, 5 h; at 17.2 µM (top of the series) unless noted
# Summary of the method: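 Jurkat cells with NFAT-driven β-lactamase reporter and co-expressed M1 receptor, stimulated with carbachol (final 1 uM, ~EC50), compound titration, 5 h at 37 °C. CCF4 loaded 1 h at RT; 460/530 nm ratio gave %activity and AC50.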
# % is set by controls: 0 for no effect and ±100 for the full control effect.
row,SMILES,"activity change, negative = inhibition"
1,N#CC1=C(SCC(=O)c2ccc(Cl)cc2)NC2=C(C(=O)CCC2)C1c1ccco1 (configuration not stated),-22.4%
2,CN(Cc1ccccc1)c1ncnc2ccc(Br)cc12,-9.63%
3,COc1ccccc1C(=O)NC(=Nc1nc2ccccc2o1)NC(=O)c1ccccc1OC,-110% (active)
4,Cc1ccc(N2CC(C(=O)Nc3ccc(N(C)C)cc3)CC2=O)cc1C (configuration not stated),21.8%
5,CC(=Nc1cccc(O)c1)c1sc2ccccc2c1O,-27.3%
6,Cc1ccc(NC(=O)CSC2=C(C#N)C(c3ccc4c(c3)OCO4)CC(=O)N2)cc1C (configuration not stated),-0.339%
7,O=C(Oc1oc(-c2ccco2)nc1C=Nc1ccccc1)c1ccco1,-124% (active)
8,O=C(COc1ccc(-c2nnc(N3CCCCC3)c3ccccc23)cc1)N1CCCCC1,-4.72%
9,C#CCSC1=C(C#N)C(c2cccs2)C(C(=O)OCC)=C(C)N1 (configuration not stated),-26.3%
10,COc1ccc(NC(=O)CSC2=C(C#N)C(c3ccco3)C3=C(CCCC3=O)N2)c(OC)c1 (configuration not stated),-6.5%
11,CCOC(=O)CSc1nc(N)c(C(=O)Nc2ccc(N(C)C)cc2)s1,0.0938%
12,OC1(C2(O)CC(c3ccccc3)ON2)CCCCC1 (configuration not stated),-7.93%
13,CSc1nc(N)c(C#N)c(-c2ccccc2Cl)c1C#N,19.4%
14,CCOC(=O)c1cc2c(=O)n3cccc(C)c3nc2n(C)c1=N,-13%
15,CCSc1nc(N)c(C#N)c(-c2ccccc2Cl)c1C#N,-7.47%
16,COc1ccc(C(=O)CSC2=C(C#N)C3(CCCCC3)C(C#N)=C(N)N2)cc1,14.6%
17,O=C(Oc1oc(-c2ccco2)nc1C=Nc1ccccc1)c1ccoc1,-123% (active)
18,CN(C)c1ccc(NC(=O)c2sc(SCC(=O)Nc3nccs3)nc2N)cc1,2.32%

row,SMILES,"activity change, negative = inhibition"
1,Cc1cc(-c2cc(-c3ccc(Cl)cc3)nc(N)c2C#N)co1,14.5%
2,COc1cc([C@H]2c3cc4c(cc3[C@@H](O[C@H]3O[C@H]5CO[C@@H](C)O[C@H]5[C@@H](O)[C@@H]3O)[C@@H]3COC(=O)[C@H]23)OCO4)cc(OC)c1O,-0.949%
3,Cc1c(NC(=O)c2coc(=O)c(Br)c2)c(=O)n(-c2ccccc2)n1C,-128% (active)
4,COCCCNc1nc2c(c(=O)[nH]c(=O)n2C)n1CC(O)COc1ccccc1 (configuration not stated),16.9%
5,CCCc1cc(-n2ccnc2C)n2c(nc3ccccc32)c1C#N,6.63%
6,CCOC(=O)C1/C(=N\O)CC(C)(O)C(C(=O)OCC)C1c1ccc(OC)c(OC)c1 (configuration not stated),-0.404%
7,CN1CCc2cc(O)c(O)cc2[C@H](c2ccccc2)C1,-1.87% [at 38 µM]
8,COc1ccccc1-c1nn2c(-c3ccc(C(C)(C)C)cc3)nnc2s1,-12.3%
9,CC1(C)Cc2c(C#N)c(OCC(=O)c3ccc(Cl)cc3)nc(-c3ccoc3)c2CO1,-4.81%
10,COc1cccc(OCCN2CCN(c3ncnc4c3cnn4-c3ccccc3)CC2)c1,-29.6%
11,Nc1ncnc2c1ncn2[C@@H]1O[C@@H](CO)[C@H](O)[C@@H]1O,4.32% [at 38 µM]
12,Cc1cc(C)c(-n2c(O)c(C=NCCN3CCOCC3)c(=O)[nH]c2=O)c(C)c1,7.98%
13,Cc1nc2sc3c(NCc4ccco4)ncnc3c2c2c1COC(C)(C)C2,-8.41%
14,C=CCn1c(N)c(C(=O)Nc2ccccc2)c2nc3ccccc3nc21,-5.29%
15,COc1ccc(-c2nnc3sc(-c4ccccc4OC)nn23)cc1,-23.6%
16,OCCNc1ncnc2c1c(-c1ccccc1)c(-c1ccccc1)n2Cc1ccco1,-23.1%
17,CCOC(=O)c1c(-c2cccs2)csc1NC(=O)c1ccncc1,27.6%

# Test: Stat Signaling Pathway (AID 446);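 note: ME-180 cervical cancer cells given 40 pM IL-6 alongside compound; SIE-controlled beta-lactamase reporter measured as 460/530 nm FRET emission ratio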
# Settings: ME-180 (cervical carcinoma) SIE beta-lactamase reporter, IL-6 stimulated, 5 h; at 17.2 µM (top of the series) unless noted
# Summary of the method: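 Compound effects on IL-6-induced STAT reporter activity were measured in ME-180 cells. After overnight culture, cells were co-treated with 40 pM IL-6 for 5 hrs before beta-lactamase substrate loading at room temperature.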
row,SMILES,"activity, negative = inhibition"
1,CCN(CC)c1ccc2c(C)c(-c3ccc(N)cc3)c(=O)oc2c1,14.8%
2,O=C(c1ccccc1)C(CCC(CN1CCOCC1)C(=O)c1ccccc1)CN1CCOCC1 (configuration not stated),-25.4%
3,COc1ccc(NC(=O)CSC2=C(C#N)C(c3ccco3)C3=C(CCCC3=O)N2)c(OC)c1 (configuration not stated),-8.16%
4,OC1(C2(O)CC(c3ccccc3)ON2)CCCCC1 (configuration not stated),-6.74%
5,CCCCNc1c(CN)cnc2cc(Cl)ccc12,-10.8% [at 7.69 µM]
6,COc1cc([C@H]2c3cc4c(cc3[C@@H](O[C@H]3O[C@H]5CO[C@@H](C)O[C@H]5[C@@H](O)[C@@H]3O)[C@@H]3COC(=O)[C@H]23)OCO4)cc(OC)c1O,-20.6%
7,COCCCNc1nc2c(c(=O)[nH]c(=O)n2C)n1CC(O)COc1ccccc1 (configuration not stated),-9.93%
8,CN1CCc2cc(O)c(O)cc2[C@H](c2ccccc2)C1,-12.3% [at 38 µM]
9,CN(CCCCCNC(=O)/C=N/O)Cc1ccccc1,9.45%
10,N#Cc1ccc(-c2ccco2)nc1SCC(=O)c1ccc(Cl)cc1,-9.2%
11,Cc1cc(C)c(-n2c(O)c(C=NCCN3CCOCC3)c(=O)[nH]c2=O)c(C)c1,4.18%
12,CCOC(=O)c1c(-c2cccs2)csc1NC(=O)c1ccncc1,1.61%
